For part of these data: Entries with a potency or affinity are not part of this list. Activity calls are given as the source filed them.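 Rule for the calls, unless noted: active = fitted half-maximal concentration within the tested dose range, moderate curve steepness, a statistically real signal drop, and little compound fluorescence or tag-binding interference; inactive = the rest.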
Tests used:
[1] = biological target: Cell division control protein 42 homolog (Homo sapiens) (UniProt P60953); assay: inhibition of fluorescent GTP binding to constitutively active Cdc42 – biochemical, multiplex bead flow cytometry, Bodipy-FL-GTP, dose response (AID 1333)
Sequence of Cell division control protein 42 homolog (Homo sapiens) (P60953 whole entry, looked up): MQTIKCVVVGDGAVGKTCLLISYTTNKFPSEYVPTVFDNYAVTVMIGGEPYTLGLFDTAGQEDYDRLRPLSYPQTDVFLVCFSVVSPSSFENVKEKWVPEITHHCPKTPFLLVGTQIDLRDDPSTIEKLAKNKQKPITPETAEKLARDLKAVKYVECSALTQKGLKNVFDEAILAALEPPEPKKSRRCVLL

[2] = biological target: Cell division control protein 42 homolog (Homo sapiens) (UniProt P60953); assay: inhibition of fluorescent GTP binding to wildtype Cdc42 – biochemical, multiplex bead flow cytometry, Bodipy-FL-GTP, dose response (AID 1334;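 active = fitted half-maximal concentration within the tested range, moderate curve steepness, significant signal drop, and little compound fluorescence or bead-linkage interference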); conditions: bead-based flow cytometry, Bodipy-FL-GTP binding to GST-Cdc42; at 100 µM (top of the series) unless noted
[3] = biological target: GTPase HRas (Homo sapiens) (UniProt P01112); assay: Ras wt fluorescent GTP loading blockade – biochemical, wildtype, multiplex bead flow cytometry, dose response (AID 1335;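 active = fitted half-maximal concentration within 10 nM to 100 µM, steepness 0.5 to 2, significant signal drop, low assay interference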); conditions: bead-based flow cytometry, Bodipy-GTP binding to GST-Ras; at 100 µM (top of the series) unless noted
Sequence of GTPase HRas (Homo sapiens) (P01112 whole entry, looked up): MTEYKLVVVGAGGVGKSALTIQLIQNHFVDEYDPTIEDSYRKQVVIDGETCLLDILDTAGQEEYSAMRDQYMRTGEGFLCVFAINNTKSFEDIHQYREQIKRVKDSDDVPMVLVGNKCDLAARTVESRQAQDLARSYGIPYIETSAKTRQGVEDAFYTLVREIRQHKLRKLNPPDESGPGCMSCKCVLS

[4] = system: Ras-related protein Rab-7a (dog), GTP binding; assay: blockers of fluorescent GTP binding to Rab7 – biochemical, wildtype, multiplex bead flow cytometry, dose response (AID 1336; call rule not given here)
[5] = biological target: Ras-related C3 botulinum toxin substrate 1 (Homo sapiens) (UniProt P63000); assay: inhibition of wildtype Rac1 nucleotide loading – biochemical, multiplex bead flow cytometry, dose response (AID 1340;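 active = dose curve with midpoint inside tested range, moderate steepness, plateau gap beyond fit error, low compound glow and bead-link interference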); conditions: GST-Rac1 beads, Bodipy-FL-GTP binding; at 100 µM (top of the series) unless noted
[6] = biological target: GTPase HRas (Homo sapiens) (UniProt P01112); assay: blockade of GTP loading onto mutant Ras – biochemical, activated mutant, multiplex bead flow cytometry, dose response (AID 1341;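 active = dose-response curve with midpoint inside the tested range, moderate steepness, significant amplitude and little compound fluorescence or bead-attachment interference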;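 note: GST-tagged constitutively activated Ras mutant immobilized on beads and multiplexed with other GTPases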)

SMILES	outcome [1]	fluorescence, percent of control (lower = inhibition) [2] [%]	GTP binding, percent of control [3] [%]	outcome [4]	GTP binding signal, raw median fluorescence (lower = inhibition) (MCF (arbitrary fluorescence units)) [5]	outcome [6]
Cc1ccc(C)c(N2CCN(C(=O)CN(C)S(=O)(=O)c3ccc4c(c3)CCC(=O)N4)CC2)c1	inactive	41.8	65.9	inactive	156	inactive
CCOc1c2ccc(C(=O)N[C@H](C)C3CCCCC3)cc2nn1CCOC	inactive	94.9	152	inactive	197	inactive
COc1ccc(OC)c(Nc2nc(-c3sc(N)nc3C)cs2)c1	inactive	32.7	72.6	inactive	179	inactive
CCC(OC(=O)c1cc2sccc2n1C)C(=O)NCc1ccco1 (stereo not given)	inactive	54.2	63	inactive	212	inactive
COc1ccc(-c2csc(C3=C(O)CN(C(C)C)C3=N)n2)cc1OC	inactive	31.9	73.2	inactive	181	inactive
CCCCCN1CC(O)=C(c2ccccc2)C1=N	inactive	82.3	158	inactive	179	inactive
COc1ccc(S(=O)(=O)Cc2ccc(C(=O)N3CCN(c4cccc(C)c4C)CC3)o2)cc1	inactive	41.5	62.1	inactive	171	inactive
CCc1ccccc1NC(=O)N1C2CCCC1CC(NC(C)=O)C2 (stereo not given)	inactive	102	152	inactive	191	inactive
COc1cccc(N=Nc2c(N)[nH]n3c(=O)c4c(nc23)CCCC4)c1	inactive	29.6	66.9	inactive	151	inactive
CCN(CC)S(=O)(=O)c1ccc2oc(C(=O)N3CCc4ccccc4C3)c(C)c2c1	inactive	59.3	78	inactive	0	inactive
COc1ccc(/C=N/Nc2ncnc3sc4c(c23)CCCC4)cc1O	inactive	30.6	42.8	inactive	112	inactive
Nc1[nH]n2c(=O)c3c(nc2c1N=Nc1ccccc1)CCCC3	inactive	31	41.6	inactive	109	inactive
Cc1nc2ncccn2c1-c1csc(Nc2ccccc2)n1	inactive	26.5	40.8	inactive	105	inactive
Cc1nn(-c2ccc(F)cc2)c(Cl)c1/C=C(\CCC(=O)O)c1nc2ccccc2s1	inactive	64.7	53.6	inactive	164	inactive
O=C(NCc1cccs1)c1cccn2c(=O)c3sccc3nc12	inactive	32.6	69.2	inactive	138	inactive
CSc1nnc(C)c(/C=C/Nc2ccc(C)cc2)n1	inactive	74.9	144	inactive	155	inactive
C/C(=N\NC(=O)c1ccc(Cl)c(S(=O)(=O)Nc2ccccc2Cl)c1)c1ccncc1	inactive	38.1	54	inactive	92	inactive
Cc1cc(C)nc(Nc2nc(=O)c3ccccc3s2)n1	inactive	50.5	61.9	inactive	205	inactive
Cc1ccc(Nc2ncccc2C(=O)O)cc1	inactive	58.7	85.1	inactive	31.3	inactive
CCOc1ccc(-n2nc3c(=S)[nH]nc(C)c3c2C)cc1	inactive	53.6	66.6	inactive	0	inactive
CC1(C)CC2CC(C)(CN2C(=O)c2cccs2)C1 (stereo not given)	inactive	43.3	59.5	inactive	184	inactive
CSc1nc2nccc(-c3ccc(-c4ccccc4)cc3)n2n1	inactive	79.7	132	inactive	138	inactive
Cc1nc2cccc(C)n2c(=O)c1Cl	inactive	38.6	83.8	inactive	255	inactive
Oc1ccc(NC(=S)N=Nc2c(O)[nH]c3ccccc23)cc1	inactive	16.7	62.5	inactive	62.8	inactive
NC1=NC(=O)/C(=C/c2cn(CCC(=O)O)nc2-c2ccc(Cl)cc2)S1	inactive	18.2	42.4	inactive	65.5	inactive
N#C/C(=C/c1ccc(N2CCCCCC2)o1)c1ccc(Cl)cc1	inactive	127	205	inactive	210	inactive
Oc1ccc(/C=N/NC(=S)N/N=C/c2ccc(O)cc2)cc1	inactive	45	88.4	inactive	177	inactive
O=C1/C(=C/c2ccc(N3CCOCC3)o2)SC(=Nc2ccccc2)N1CCc1c[nH]c2ccccc12	inactive	104	114	inactive	242	inactive
CCOc1ccccc1C1C(C(=O)OC)=C(N)OC2=C1C(=O)CCC2 (stereo not given)	inactive	90	149	inactive	184	inactive
Clc1cccc(Cl)c1/C=N\Nc1nccs1	inactive	96.7	151	inactive	190	inactive

Reference: PubChem BioAssay
